{
  "source": "PubChem BioAssay (EPA / NIEHS)",
  "note": "Calls of active or inactive are those of the source. How the source made its calls: active means hit-call score of the fitted dose curve at least 0.9, where 1 is the maximum; inactive means score below 0.9.",
  "data": [
    {"assay": "ATG_M_61_CIS: Attagene CIS-FACTORIAL HepG2 Assay for M61 Transcription Factor (Internal Marker) (AID 2282937)", "conditions": "HepG2 Attagene CIS-FACTORIAL M61 internal marker reporter; actives raise or lower the signal", "experimental": "ATG_CIS is a cell-based, multiplexed-readout assay that uses HepG2, a human liver cell line, with measurements taken at 24 hours after chemical dosing in a 24-well plate.ATG_M_61_CIS is one of 52 assay component(s) measured or calculated from the ATG_CIS assay. It is designed to make measurements of mRNA induction, a form of inducible reporter, as detected with fluorescence intensity signals by Reverse transcription polymerase chain reaction (RT-PCR) and Capillary electrophoresis technology.Data from the assay component ATG_M_61_CIS was analyzed into 1 assay endpoint. This assay endpoint, ATG_M_61_CIS, was analyzed with bidirectional fitting relative to DMSO as the negative control and baseline of activity. Using a type of inducible reporter, measures of mRNA for gain or loss-of-signal activity can be used to understand the background control at the transcription factor-level as they relate to the gene . Furthermore, this assay endpoint can be referred to as a secondary readout, because this assay has produced multiple assay endpoints where this one serves a background control function. To generalize the intended target to other relatable targets, this assay endpoint is annotated to the background measurement intended target family, where the subfamily is internal marker.\nHuman liver HepG2 cells are transiently transfected with multiple reporter transcription units (MRTUs) in 6-well plates using FuGene 6 reagent (Roche; 3 ml FuGene/1 mg DNA). The MRTU constructs are regulated by a cis-regulating element (promoter). […] A major difference between the CIS and TRANS system is that in CIS activities of endogenous TFs are measured, whereas the TRANS assay evaluates changes in activities of exogenous, chimeric NR-Gal4 proteins. […] At the end of 24 hour incubation, total RNA was isolated using TriZol reagent (Invitrogen). The isolated RNA is then reverse-transcribed using oligo(dT) primer and Mo-MLV reverse transcriptase (Invitrogen) with DNAse I (Ambion) treatment for 30 min. The one-tenth of the produced cDNA was amplified by PCR using Taq DNA polymerase (Invitrogen) and two reporter sequence-specific primers. The PCR products were fluorescently labeled by primer extension with 6-arboxyfluorescein (6-FAM) 5'-labeled reporter sequence-specific primer (2 min at 95 C, 20 s at 68 C and 10 min at 72 C) and these products were digested with 5U of HpaI (New England Biolabs) for 2h at 37 C. The fragments were purified using Qiaquick PCR columns (Qiagen), analyzed on an ABI 3130xL genetic analyzer (Applied Biosystems) with peak positions identified by using a set of X-rhodamine (ROX)-labeled MapMarker1000 molecular weight standards (BioVentures). The raw capillary electrophoresis data was processed using Attagraph software (Attagene).", "values": [
      {"smiles": "CCCN(CCOc1c(Cl)cc(Cl)cc1Cl)C(=O)n1ccnc1", "outcome": "inactive"},
      {"smiles": "Cc1cc(C)nc(NC(=O)NS(=O)(=O)c2ccccc2C(=O)OC2COC2)n1", "outcome": "inactive"},
      {"smiles": "Oc1ccc(Cl)cc1Cc1ccccc1", "outcome": "inactive"},
      {"smiles": "CC1(c2ccc(Oc3ccccc3)cc2)OC(=O)N(Nc2ccccc2)C1=O", "note": "(stereo not given)", "outcome": "inactive"},
      {"smiles": "CNC(=O)/C=C(\\C)OP(=O)(OC)OC", "outcome": "inactive"},
      {"smiles": "CCS(=O)(=O)c1cccnc1S(=O)(=O)NC(=O)Nc1nc(OC)cc(OC)n1", "outcome": "inactive"},
      {"smiles": "COC(=O)c1ccccc1S(=O)(=O)NC(=O)N(C)c1nc(C)nc(OC)n1", "outcome": "inactive"},
      {"smiles": "N#Cc1c(Cl)c(Cl)c(Cl)c(C#N)c1Cl", "outcome": "inactive"},
      {"smiles": "O=C(NC(=O)c1c(F)cccc1F)Nc1ccc(OC(F)(F)C(F)OC(F)(F)F)c(Cl)c1", "note": "(stereo not given)", "outcome": "inactive"},
      {"smiles": "CCOc1nc(NC)nc(NC(=O)NS(=O)(=O)c2ccccc2C(=O)OC)n1", "outcome": "inactive"},
      {"smiles": "COP(=S)(OC)Oc1ccc([N+](=O)[O-])cc1", "outcome": "inactive"},
      {"smiles": "N#CN", "outcome": "inactive"},
      {"smiles": "O=S1OCC2C(CO1)C1(Cl)C(Cl)=C(Cl)C2(Cl)C1(Cl)Cl", "note": "(stereo not given)", "outcome": "inactive"},
      {"smiles": "[2H]C1([2H])[n+]2ccccc2-c2cccc[n+]2C1([2H])[2H]", "outcome": "inactive"},
      {"smiles": "O=C(Nc1ccccc1)Nc1cnns1", "outcome": "inactive"},
      {"smiles": "CCC(C)(NC(=O)c1cc(Cl)c(C)c(Cl)c1)C(=O)CCl", "note": "(stereo not given)", "outcome": "inactive"},
      {"smiles": "CCC(C)Nc1c([N+](=O)[O-])cc(C(C)(C)C)cc1[N+](=O)[O-]", "note": "(stereo not given)", "outcome": "inactive"},
      {"smiles": "COC(=O)c1ccccc1CS(=O)(=O)NC(=O)Nc1nc(OC)cc(OC)n1", "outcome": "inactive"},
      {"smiles": "O=C(O)C(F)(F)C(F)(F)C(F)(F)C(F)(F)C(F)(F)C(F)(F)C(F)(F)F", "outcome": "inactive"},
      {"smiles": "Oc1cc(Cl)ccc1Oc1ccc(Cl)cc1Cl", "outcome": "inactive"},
      {"smiles": "O=C1c2ccccc2C(=O)N1SC(Cl)(Cl)Cl", "outcome": "inactive"},
      {"smiles": "O=S(=O)(O)C(F)(F)C(F)(F)C(F)(F)C(F)(F)C(F)(F)C(F)(F)C(F)(F)C(F)(F)F", "outcome": "inactive"},
      {"smiles": "COP(=S)(OC)Oc1ccc(SC)c(C)c1", "outcome": "inactive"},
      {"smiles": "CCN(CC)C(=O)SCc1ccc(Cl)cc1", "outcome": "inactive"},
      {"smiles": "CNC(=O)Oc1cccc(N=CN(C)C)c1", "outcome": "inactive"},
      {"smiles": "CNC(=O)CSP(=S)(OC)OC", "outcome": "inactive"},
      {"smiles": "Cc1[nH]c(=O)n(C(C)(C)C)c(=O)c1Cl", "outcome": "inactive"},
      {"smiles": "CC1(C)C(C=C(Cl)Cl)C1C(=O)OC(C#N)c1ccc(F)c(Oc2ccccc2)c1", "note": "(stereo not given)", "outcome": "inactive"},
      {"smiles": "CCCN(CCC)c1c([N+](=O)[O-])cc(C(F)(F)F)cc1[N+](=O)[O-]", "outcome": "inactive"},
      {"smiles": "OCCOc1ccccc1", "outcome": "inactive"},
      {"smiles": "Clc1ccccc1-c1nnc(-c2ccccc2Cl)nn1", "outcome": "inactive"},
      {"smiles": "C#CCN1C(=O)COc2cc(F)c(N3C(=O)C4=C(CCCC4)C3=O)cc21", "outcome": "inactive"},
      {"smiles": "COC(=O)c1ccccc1S(=O)(=O)NC(=O)Nc1nc(C)nc(OC)n1", "outcome": "inactive"},
      {"smiles": "CC[C@H](C)[C@H]1O[C@]2(C=C[C@@H]1C)C[C@@H]1C[C@@H](C/C=C(\\C)[C@@H](O[C@H]3C[C@H](OC)[C@@H](O[C@H]4C[C@H](OC)[C@@H](O)[C@H](C)O4)[C@H](C)O3)[C@@H](C)/C=C/C=C3\\CO[C@@H]4[C@H](O)C(C)=C[C@@H](C(=O)O1)[C@]34O)O2", "note": "(tested in a mixture with another compound)", "outcome": "inactive"},
      {"smiles": "CC(C)(C)C(O)C(Oc1ccc(Cl)cc1)n1cncn1", "note": "(stereo not given)", "outcome": "inactive"},
      {"smiles": "CCOCN(C(=O)CCl)c1c(C)cccc1CC", "outcome": "inactive"},
      {"smiles": "CC(C)N(C(=O)COc1nnc(C(F)(F)F)s1)c1ccc(F)cc1", "outcome": "inactive"},
      {"smiles": "COP(=O)(OC)OC=C(Cl)Cl", "outcome": "inactive"},
      {"smiles": "COc1cc(OC)nc(NC(=O)NS(=O)(=O)c2cc(NC=O)ccc2C(=O)N(C)C)n1", "outcome": "inactive"},
      {"smiles": "O=C(O)COc1ccc(Cl)cc1Cl", "outcome": "inactive"}
    ]}
  ]
}
